The text below walks through data of PubChem BioAssay (NCI).

This is part of a sample that, as a whole, favours compounds with a hit. Of some 79,000 tested, about 15% had one in any assay. Values without a mark were called inactive. Calls of active or inactive are those of the source. No stated cut-off is given here; in the data, active means growth inhibition above about 70%; inactive means the rest.

Assay [1] can be described thus: NCI Yeast Anticancer Drug Screen. Data for the rad50 strain (AID 155).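 Further: 0% = growth of vehicle-only cultures of the same strain.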 To be noted: S. cerevisiae rad50 strain growth inhibition; at 50.0 µM; active compounds read high. In short, it runs like this: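 Compounds were tested on a yeast strain with an engineered DNA damage repair alteration; the reported value is growth inhibition normalised to vehicle treatment.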
Assay [2] is described as follows: NCI Yeast Anticancer Drug Screen. Data for the mec2-1 strain (AID 157). The following applies: S. cerevisiae mec2-1 strain, at 50.0 µM, active compounds read high. A digest of the protocol:
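Vehicle-treated cultures served as reference for growth inhibition of compound-exposed mec2-1 yeast.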

Assay [3] can be described thus: NCI Yeast Anticancer Drug Screen. Data for the sgs1 mgt1 strain (AID 161).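 Further: 0% = growth of cultures given vehicle only.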 The following applies: S. cerevisiae sgs1 mgt1 strain, at 50.0 µM, active compounds read high. A digest of the protocol: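 Genetically altered yeast, compound exposure, growth inhibition relative to vehicle.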
The nature of assay [4]: NCI Yeast Anticancer Drug Screen. Data for the cln2 rad14 strain (AID 165).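 Further: 0% = growth equal to vehicle treated cultures.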 The following applies: S. cerevisiae cln2 rad14 strain, at 50.0 µM, active compounds read high. A digest of the protocol: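 Each compound was tested on cln2 rad14 yeast. Inhibition of growth was calculated against vehicle-exposed controls.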
Assay [5] is described as follows: NCI Yeast Anticancer Drug Screen. Data for the bub3 strain (AID 167). The following applies: S. cerevisiae bub3 mutant strain, at 50.0 µM, active compounds read high. In short, it runs like this:
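Growth of a checkpoint-deficient yeast mutant is measured after compound exposure. Values represent inhibition relative to vehicle.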

The nature of assay [6]: NCI Yeast Anticancer Drug Screen. Data for the mlh1 rad18 strain (AID 175). To be noted: S. cerevisiae mlh1 rad18 strain growth inhibition; at 50.0 µM; active compounds read high. A digest of the protocol: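 Vehicle-treated cultures served as the reference for growth inhibition in a yeast strain carrying DNA damage repair alterations exposed to each compound.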

Turning to `Oc1cc2c(cc1C(c1ccc(F)cc1)N1CCCC1)OCO2` (centres undefined), the growth inhibition in assay [1] was 33.1%; in assay [2] it was 19.5%; in assay [3] it was 39.9%; in assay [4] it was -15.6%; in assay [5] it was 37.9%; in assay [6], 35.1%.

Turning to `O=c1oc2ccccc2c2ccccc12`, the growth inhibition in assay [1] was -2.8%; in assay [2] it was -9.55%; in assay [3], -16.5%; in assay [4], -5.95%; in assay [5], 1.25%; in assay [6] it was -7.8%.

Turning to `CC(=O)/C=C/CCC(=O)/C=C/C(=O)OC(CCC(=O)/C=C/C(=O)O)CC(C)=O` (centres undefined), the growth inhibition in assay [1] is -5.25%; in assay [2], -30.4%; in assay [3], -18.4%; in assay [4] it was 19.1%; in assay [5], -24.1%; in assay [6], -5.95%.

For the compound `O=C(O)CCc1ccc(O)c(O)c1`, the growth inhibition in assay [1] was 19.6%; in assay [2] it was 2.5%; in assay [3], 11.8%; in assay [4], 13.3%; in assay [5], 2.8%; in assay [6] it was -21.8%.

For `CCOC(=O)Cc1nc2ncncc2[nH]c1=O`, the growth inhibition was 3.25% in assay [1]; 12.2% in assay [2]; -1.8% in assay [3]; 15.3% in assay [4]; 2.35% in assay [5]; -7.85% in assay [6].

For `S=C(Nc1ccccc1)c1ccccc1`, the growth inhibition was -23.2% in assay [1]; -16.5% in assay [2]; -5.25% in assay [3]; -29.3% in assay [4]; -5.1% in assay [5]; 16.1% in assay [6].

In the case of `Cc1ccc(S(=O)(=O)CO)cc1`, the growth inhibition was 0.5% in assay [1]; -3.2% in assay [2]; 14.3% in assay [3]; -51.5% in assay [4]; -27.9% in assay [5]; 11% in assay [6].

For the compound `COc1cccc(/C=C2\C(=O)N(C(=O)Cc3ccccc3)N=C2C)c1`, the growth inhibition in assay [1] was 4.3%; in assay [2] it was -30.2%; in assay [3], -34.8%; in assay [4] it was -0.45%; in assay [5] it was -14.8%; in assay [6], -24.1%.

As to `CCN=C1SCCCS1`, the growth inhibition is -8.8% in assay [1]; -22.8% in assay [2]; -13.4% in assay [3]; -19.5% in assay [4]; -15.9% in assay [5]; -14.8% in assay [6].

As to `CC1COC(C(C)c2ccccc2)O1` (centres undefined), the growth inhibition in assay [1] is -0.05%; in assay [2] it was -18.4%; in assay [3] it was -10.8%; in assay [4], -35.2%; in assay [5], -29.9%; in assay [6], 6.1%.

With `C=CCCCCCCCCC(=O)OC`, the growth inhibition in assay [1] was -11.8%; in assay [2], -17.9%; in assay [3], 10.2%; in assay [4], -10.5%; in assay [5], -5.1%; in assay [6], -31.4%.

For `O=C(OC(c1ccc(Cl)cc1)c1ccc(Cl)cc1)C(c1ccc(Cl)cc1)c1ccc(Cl)cc1`, the growth inhibition is 15.5% in assay [1]; 10.4% in assay [2]; 14.8% in assay [3]; -13.5% in assay [4]; -3.35% in assay [5]; 30.7% in assay [6].

Consider `COc1cc(C(=O)Nc2cccc3ccccc23)c(Br)c(OC)c1OC`, for which the growth inhibition in assay [1] was 19.3%; in assay [2] it was 17.3%; in assay [3], 39.5%; in assay [4] it was 26.9%; in assay [5], 53.5%; in assay [6] it was 32.7%.

Take `CC(C)CNC(=S)N/N=C/c1ccc(N)cc1`: the growth inhibition in assay [1] was 31.6%; in assay [2], 13.7%; in assay [3], 3%; in assay [4], 27.8%; in assay [5], 6%; in assay [6] it was -1.1%.

Regarding `CCCNc1nc2c(c(=O)n(C)c(=O)n2C)n1C`, the growth inhibition in assay [1] is -11.2%; in assay [2] it was 0.1%; in assay [3], 13.7%; in assay [4], -29.7%; in assay [5] it was 23.1%; in assay [6] it was 7.9%.

In the case of `c1ncncn1`, the growth inhibition in assay [1] was 7.5%; in assay [2], 5.95%; in assay [3], 10.1%; in assay [4] it was 3.05%; in assay [5], 5.25%; in assay [6], -7.85%.

`CCOC(=O)C(=CNC(=S)Nc1ccccc1)C(=O)OCC`: the growth inhibition in assay [1] is -24.9%; in assay [2], -22.9%; in assay [3], -23.8%; in assay [4] it was -17.1%; in assay [5], -13.7%; in assay [6], 2.2%.

As for `CNCCCN1CCCCC1`, the growth inhibition in assay [1] is 31.8%; in assay [2], 16%; in assay [3], 22.4%; in assay [4], 6.3%; in assay [5], -4.4%; in assay [6], 13.6%.

As to `Clc1ccc(OCCBr)cc1`, the growth inhibition is 39.2% in assay [1]; 27.9% in assay [2]; 29.4% in assay [3]; 19.9% in assay [4]; 3.8% in assay [5]; 25.6% in assay [6].

As for `CC1(C)CC[C@]2(C(=O)O)CC[C@]3(C)C(=CC[C@@H]4[C@@]5(C)CC[C@H](OC6OC(CO)C(O)C(O)C6OC6OC(CO)C(O)C(O)C6O)C(C)(C)[C@@H]5CC[C@]43C)[C@@H]2C1` (some centres undefined), the growth inhibition was 86.8% (active) in assay [1]; 86.7% (active) in assay [2]; 87.1% (active) in assay [3]; 86.2% (active) in assay [4]; 84.3% (active) in assay [5]; 83.5% (active) in assay [6].

Consider `O=C(CCC(=O)Nc1cc(Cl)ccc1Cl)CC(=O)c1ccc([N+](=O)[O-])cc1`, for which the growth inhibition is 10.1% in assay [1]; 28.9% in assay [2]; 4.35% in assay [3]; 13.8% in assay [4]; -2% in assay [5]; 40.4% in assay [6].

In the case of `COC(=O)C(C)=C1CCCCC1`, the growth inhibition in assay [1] is 17.9%; in assay [2], -3.9%; in assay [3], -13.2%; in assay [4], -38%; in assay [5], 11.6%; in assay [6] it was -13.2%.

For `c1ccc2c3c(ccc2c1)OCCOCCOc1ccc2ccccc2c1-3`, the growth inhibition in assay [1] was 76.7% (active); in assay [2], 84.8% (active); in assay [3] it was 76.5% (active); in assay [4], 8.5%; in assay [5], 91.9% (active); in assay [6], 86% (active).

For `Cc1cc(=O)c2ccccc2n1CCCCCCCCCCn1c(C)cc(=O)c2ccccc21`, the growth inhibition in assay [1] was -12.1%; in assay [2], -0.25%; in assay [3], -17%; in assay [4], -21.9%; in assay [5], -26.6%; in assay [6], 26.4%.

As for `C=C1CC(C)(Cn2cnc3c(=O)[nH]cnc32)OC1=O` (centres undefined), the growth inhibition in assay [1] is 18.1%; in assay [2], 22.7%; in assay [3] it was 12.9%; in assay [4] it was 8%; in assay [5] it was 16.6%; in assay [6] it was 21.6%.

`Cc1cccc(CP(Cc2cccc(C)c2)CC2(Cp3c4ccccc4c4ccccc43)COC2)c1`: the growth inhibition in assay [1] was 18%; in assay [2], -0.8%; in assay [3], 33.4%; in assay [4], 26.9%; in assay [5], 31.6%; in assay [6] it was 34.5%.

In the case of `CNn1c(C)n[nH]c1=O`, the growth inhibition is 4.95% in assay [1]; -15.8% in assay [2]; 10.4% in assay [3]; 20.6% in assay [4]; 3.4% in assay [5]; 17.1% in assay [6].

Regarding `O=c1[nH]c(Sc2ccccc2)nc2ccccc12`, the growth inhibition in assay [1] was 15.7%; in assay [2], 9.45%; in assay [3] it was 13.1%; in assay [4], -58.1%; in assay [5], 18.2%; in assay [6] it was 7.25%.

`CC(C)CCC[C@@H](C)[C@H]1CC[C@H]2[C@@H]3CC[C@H]4OC(=O)CC[C@]4(C)[C@H]3CC[C@]12C`: the growth inhibition in assay [1] is -19.4%; in assay [2], -33.9%; in assay [3], -30.4%; in assay [4], -2.2%; in assay [5] it was -27.7%; in assay [6] it was -9.85%.

Turning to `Cc1c2c(n3c(nc4ccccc43)c1C#N)SCC2`, the growth inhibition in assay [1] is -51.3%; in assay [2], -49.3%; in assay [3], -44.5%; in assay [4], -8.5%; in assay [5], -22%; in assay [6], -17.5%.

As for `Cc1csc(NNC(N)=O)n1`, the growth inhibition was 1.65% in assay [1]; -8.05% in assay [2]; -63.5% in assay [3]; -14% in assay [4]; -42.9% in assay [5]; -27.4% in assay [6].

Consider `CC(NC(=O)N=Nc1ccccc1)C(=O)O` (centres undefined), for which the growth inhibition in assay [1] was -3.05%; in assay [2], -8.95%; in assay [3], -9.6%; in assay [4], -39%; in assay [5], -11.1%; in assay [6], 6.2%.

On to `CCOC(=O)C1C(c2cc(OC)c(OC)c(OC)c2)c2cc3c(cc2OC1(C)OC)OCO3` (centres undefined), for which the growth inhibition in assay [1] was 5.55%; in assay [2] it was 5.4%; in assay [3], -0.15%; in assay [4], -1.3%; in assay [5] it was -5.25%; in assay [6], 19.1%.

On to `CCOC/C(=N\NC(N)=O)c1ccccc1`, for which the growth inhibition in assay [1] was -16.8%; in assay [2], -22.2%; in assay [3] it was -22.9%; in assay [4], -1.85%; in assay [5], 9.3%; in assay [6], -20.3%.

On to `CCCCc1c2cnccc2c(CCCC)c2c1[nH]c1ccccc12`, for which the growth inhibition in assay [1] was 88.8% (active); in assay [2], 90.3% (active); in assay [3], 91.8% (active); in assay [4] it was 81.9% (active); in assay [5], 89.2% (active); in assay [6] it was 88.2% (active).

`N#CC(F)(F)C(F)(F)C(F)(F)C(F)(F)C(F)(F)C(F)(F)C(F)(F)F`: the growth inhibition in assay [1] was 33.5%; in assay [2], -18.8%; in assay [3], -11.2%; in assay [4], -21.8%; in assay [5], -15.3%; in assay [6], -4.6%.

With `CC(C)C1SCC(=O)N1c1nncs1` (centres undefined), the growth inhibition in assay [1] is -2.55%; in assay [2], 22.4%; in assay [3] it was 9.15%; in assay [4], -27.8%; in assay [5], -0.9%; in assay [6], 5%.

In the case of `O=C1CCCC(CCc2ccccc2)O1` (centres undefined), the growth inhibition was 5.45% in assay [1]; -4.05% in assay [2]; 1.3% in assay [3]; -8% in assay [4]; -37.1% in assay [5]; -7.9% in assay [6].

For the compound `ON(CCc1ccncc1)Cc1ccccc1`, the growth inhibition in assay [1] was 1.6%; in assay [2] it was -31.1%; in assay [3], -20.1%; in assay [4] it was 2.95%; in assay [5], -56.3%; in assay [6], 15.5%.
